Reference: PubChem BioAssay AID1159580 (chemical genetic matrix, 2015)
In all, about 5,500 compounds went through this assay and about 2,000 (36%) were called active. Not shown: some 18% with an inconclusive outcome. No stated cut-off is given here; in the data, active means normalized growth mostly below about 0.91 (no sharp cut-off); inconclusive means no clear call, values can overlap the other calls; inactive means mostly above about 0.92. This is one part of the list.

Experiment: chemical genetic growth profiling, strain panel (AID 1159580);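 further: tested at 20 µM; growth read once vehicle control cultures reached saturation at 30 °C; 1 = growth at the plate median or of vehicle wells; lower values mean less growth of the strain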
Settings: growth OD
[1] = S. cerevisiae deletion strains, locus YAL013W, strain DEP1, active compounds read low
[2] = S. cerevisiae deletion strains, locus YBR229C, strain ROT2, active compounds read low
[3] = S. cerevisiae deletion strains, locus YDL101C, strain DUN1, active compounds read low
[4] = S. cerevisiae deletion strains, locus YDR150W, strain NUM1, active compounds read low
[5] = S. cerevisiae deletion strains, locus YEL061C, strain CIN8, active compounds read low
[6] = S. cerevisiae deletion strains, locus YGR078C, strain PAC10, active compounds read low
[7] = S. cerevisiae deletion strains, locus YHR030C, strain SLT2, active compounds read low
[8] = S. cerevisiae deletion strains, locus YHR087W, strain rtc3, active compounds read low
[9] = S. cerevisiae deletion strains, locus YJR043C, strain POL32, active compounds read low
[10] = S. cerevisiae deletion strains, locus YJR075W, strain HOC1, active compounds read low
[11] = S. cerevisiae deletion strains, locus YKL190W, strain CNB1, active compounds read low
[12] = S. cerevisiae deletion strains, locus YLR039C, strain RIC1, active compounds read low
[13] = S. cerevisiae deletion strains, locus YLR058C, strain SHM2 (second series), active compounds read low
[14] = S. cerevisiae deletion strains, locus YLR085C, strain ARP6, active compounds read low
[15] = S. cerevisiae deletion strains, locus YLR262C, strain YPT6, active compounds read low
[16] = S. cerevisiae deletion strains, locus YML094W, strain GIM5, active compounds read low
[17] = S. cerevisiae deletion strains, locus YMR219W, strain ESC1, active compounds read low
[18] = S. cerevisiae deletion strains, locus YMR263W, strain SAP30, active compounds read low
[19] = S. cerevisiae deletion strains, locus YNL153C, strain GIM3, active compounds read low
[20] = S. cerevisiae deletion strains, locus YNL298W, strain CLA4 (second series), active compounds read low
[21] = S. cerevisiae deletion strains, locus YNL322C, strain KRE1, active compounds read low
[22] = S. cerevisiae deletion strains, locus YNR030W, strain Alg12, active compounds read low
[23] = S. cerevisiae deletion strains, locus YOL006C, strain TOP1, active compounds read low
[24] = S. cerevisiae deletion strains, locus YPL055C, strain LGE1, active compounds read low
[25] = S. cerevisiae deletion strains, locus YPL241C, strain CIN2, active compounds read low
[26] = S. cerevisiae deletion strains, locus YPR135W, strain CTF4, active compounds read low
[27] = S. cerevisiae deletion strains, locus YCL061C, strain MRC1, active compounds read low
[28] = S. cerevisiae deletion strains, locus YJL187C, strain SWE1, active compounds read low
[29] = S. cerevisiae deletion strains, locus YMR307W, strain GAS1, active compounds read low
[30] = S. cerevisiae strains, strain wild type, active compounds read low
[31] = S. cerevisiae deletion strains, locus YGR229C, strain SMI1, active compounds read low

Measured: normalized growth

Cc1c(Br)sc2ccc(Cl)cc12
active: S. cerevisiae deletion strains, locus YDL134C, strain PPH21, active compounds read low 0.849 | [7] 0.294 | [12] 0.733 | [14] 0.708 | [15] 0.709 | [16] 0.864 | [20] 0.782
inactive: [1] 0.987 | [2] 0.936 | [3] 0.96 | [4] 1.03 | [5] 0.909 | [6] 0.952 | [8] 0.963 | [9] 1.05 | [10] 0.955 | [11] 0.959 | [13] 0.952 | [17] 0.948 | [18] 0.99 | [19] 0.98 | [21] 0.976 | [22] 0.926 | [23] 0.891 | [24] 1.04 | [25] 0.939 | [26] 0.953

Cc1csc2ccc(Cl)cc12
inactive: [1] 0.994 | [2] 0.998 | [27] 1.01 | [3] 1.02 | [4] 0.993 | [5] 1.01 | [6] 0.998 | [7] 1.07 | [8] 0.999 | [28] 1.02 | [9] 1 | [10] 0.98 | [11] 1.01 | [12] 1.07 | [13] 1 | [14] 1.03 | [15] 1.04 | [16] 1.01 | [17] 1 | [18] 1.01 | [29] 1.07 | [19] 1.02 | [20] 1.06 | [21] 1.01 | [22] 1.03 | [24] 0.996 | [25] 1.02 | [26] 1 | [30] 1.01

NC(N)=[N+]1CCc2ccccc2C1
inactive: S. cerevisiae deletion strains, locus YAL040C, strain CLN3, active compounds read low 0.966 | S. cerevisiae deletion strains, locus YCL061C, strain MRC1 (second series), active compounds read low 0.989 | [4] 1 | S. cerevisiae deletion strains, locus YDR363W, strain ESC2, active compounds read low 0.904 | S. cerevisiae deletion strains, locus YER002W, strain NOP16, active compounds read low 0.982 | [31] 0.962 | [18] 0.988 | [29] 1 | S. cerevisiae deletion strains, locus YNL128W, strain TEP1, active compounds read low 0.992 | [19] 1 | S. cerevisiae deletion strains, locus YNL175C, strain NOP13, active compounds read low 0.991 | S. cerevisiae deletion strains, locus YNL197C, strain WHI3, active compounds read low 0.984 | S. cerevisiae deletion strains, locus YNL224C, strain SQS1, active compounds read low 1.01 | [21] 0.972 | S. cerevisiae deletion strains, locus YOR083W, strain WHI5 (second series), active compounds read low 0.969 | [24] 0.944

COc1cc(OC)nc(N)n1
inactive: [1] 1.02 | [2] 0.958 | [27] 1.03 | [3] 1.04 | [4] 1.03 | [5] 1 | [6] 1.03 | [31] 0.979 | [7] 1.06 | [8] 0.974 | [28] 1.02 | [9] 1.06 | [10] 1.01 | [11] 0.992 | [12] 0.946 | [13] 0.991 | [14] 0.949 | [15] 0.96 | [16] 0.986 | [17] 0.98 | [18] 1.02 | [19] 1.02 | [20] 0.99 | [21] 0.988 | [22] 0.999 | [23] 1.01 | [24] 1.02 | [25] 1.02 | [26] 1.06 | [30] 0.985

O=C1ON=C(CSc2ccccc2)/C1=C/c1ccc(Cl)cc1
active: [1] 0.0593 | [2] 0.0605 | [3] 0.0787 | [4] 0.0599 | [5] 0.215 | [6] 0.0528 | [31] 0.522 | [7] 0.0755 | [8] 0.0592 | [9] 0.0516 | [10] 0.0832 | [11] 0.201 | [12] 0.283 | [13] 0.0598 | [14] 0.0742 | [15] 0.324 | [16] 0.343 | [17] 0.0677 | [18] 0.0516 | [19] 0.0589 | [20] 0.155 | [21] 0.0609 | [22] 0.101 | [24] 0.0724 | [25] 0.0913 | [26] 0.161 | [30] 0.337
